Measured values: PubChem BioAssay AID763 (NMMLSC, 2007)
The source made the active and inactive calls. How the calls were made is not given here.

Molecular target: fMet-Leu-Phe receptor (Homo sapiens) (UniProt P21462)
Experiment: human FPR1 ligand displacement single-point test – cell-based, single concentration, selectivity assay for FPRL1 ligand SAR project, SAR follow-up (AID 763)
Details: FPR1-expressing cells, fluorescent ligand binding inhibition, active compounds read high; at 5.4 µM unless noted

Chain of fMet-Leu-Phe receptor (Homo sapiens) (P21462 whole entry, looked up): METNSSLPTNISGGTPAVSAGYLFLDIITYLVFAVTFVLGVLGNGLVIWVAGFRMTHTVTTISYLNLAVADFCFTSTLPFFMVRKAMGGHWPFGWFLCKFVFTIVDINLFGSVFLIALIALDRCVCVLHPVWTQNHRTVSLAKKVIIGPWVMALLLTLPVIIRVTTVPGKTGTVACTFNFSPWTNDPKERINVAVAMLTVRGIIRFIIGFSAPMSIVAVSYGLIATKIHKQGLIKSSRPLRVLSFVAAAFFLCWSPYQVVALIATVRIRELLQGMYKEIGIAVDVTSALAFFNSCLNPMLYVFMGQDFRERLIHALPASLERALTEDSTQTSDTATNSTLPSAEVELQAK

| SMILES | inhibition |
| --- | --- |
| COc1ccc(-c2cn3cccnc3n2)cc1NC(=O)C(C)(C)C | 1.9% [at 6.9 µM] (inactive) |
| CCCCN1CCN(c2nc(-c3ccccc3)c3cc(C)ccc3n2)CC1 | -1.5% [at 5.6 µM] (inactive) |
| CCC(=O)Nc1cccc(-c2cn3cccnc3n2)c1 | -0.2% [at 8.3 µM] (inactive) |
| COc1ccccc1-c1cc(C(F)(F)F)nc(N2CCN(C(c3ccccc3)c3ccccc3)CC2)n1 | 6.5% [at 4.4 µM] (inactive) |
| CCOC(=O)N1CCN(c2nc(-c3ccccc3OC)cc(C(F)(F)F)n2)CC1 | 1% (inactive) |
| CCCC(=O)Nc1cccc(-c2cn3cccnc3n2)c1 | -1.6% [at 7.9 µM] (inactive) |
| COc1ccc(-c2cc(C(F)(F)F)nc(N3CCN(Cc4ccccc4)CC3)n2)cc1 | -2.6% [at 5.2 µM] (inactive) |
| COc1ccc(-c2cn3cccnc3n2)cc1NC(=O)C(C)C | -8.8% [at 7.2 µM] (inactive) |
| FC(F)(F)c1cc(-c2ccccc2)nc(N2CCN(C(c3ccccc3)c3ccccc3)CC2)n1 | -4.1% [at 4.7 µM] (inactive) |
| FC(F)(F)c1nc(N2CCN(Cc3ccccc3)CC2)nc2c1CCCCC2 | 0.9% [at 5.7 µM] (inactive) |
| CCCCOc1ccc(C(=O)Nc2cc(-c3cn4cccnc4n3)ccc2OC)cc1 | 2.6% [at 5.3 µM] (inactive) |
| C/C=C\C(=O)Nc1cc(-c2cn3cccnc3n2)ccc1OC | 4% [at 7.2 µM] (inactive) |
| COc1ccc(-c2cn3cccnc3n2)cc1NC(=O)c1cccc(OC)c1OC | -0.2% [at 5.5 µM] (inactive) |
| COc1ccc(-c2cn3cccnc3n2)cc1NC(=O)CCc1ccccc1 | 6.4% [at 6 µM] (inactive) |
| COc1ccc(-c2cn3cccnc3n2)cc1NC(=O)Cc1ccccc1 | -1.4% [at 6.2 µM] (inactive) |
| FC(F)(F)c1cc(-c2ccc(Cl)cc2)nc(N2CCN(C(c3ccccc3)c3ccccc3)CC2)n1 | 2.8% [at 4.4 µM] (inactive) |
| COc1ccc(-c2cn3cccnc3n2)cc1NC(=O)c1ccco1 | 1.3% [at 6.7 µM] (inactive) |

| SMILES | inhibition |
| --- | --- |
| O=C(O)CCCC(=O)N1CCN(c2nc(-c3ccccc3)c3ccccc3n2)CC1 | -2.1% [at 5.5 µM] (inactive) |
| CCOC(=O)N1CCN(c2nc(-c3ccccc3)cc(C(F)(F)F)n2)CC1 | 1.5% [at 5.8 µM] (inactive) |
| COc1ccc(-c2cc(C(F)(F)F)nc(N3CCN(C)CC3)n2)cc1 | 2.1% [at 6.3 µM] (inactive) |
| O=C(N1CCN(c2nc(-c3ccccc3)c3ccccc3n2)CC1)C(F)(F)F | 5.9% [at 5.8 µM] (inactive) |
| COc1ccc(-c2cn3cccnc3n2)cc1NC(=O)COc1ccc(Cl)cc1 | -3.3% (inactive) |
| Clc1cccc(-c2nc(N3CCN(Cc4ccccc4)CC3)nc3c2COc2ccccc2-3)c1 | 5.3% [at 4.7 µM] (inactive) |
| CC(C)(C)OC(=O)N1CCN(c2nc(-c3ccccc3)c3cc(Br)ccc3n2)CC1 | 3.5% [at 4.7 µM] (inactive) |
| COc1ccc(CC(=O)Nc2cc(-c3cn4cccnc4n3)ccc2OC)cc1 | -1.7% [at 5.7 µM] (inactive) |
| CCOC(=O)N1CCN(c2nc(-c3cccc(OC)c3)cc(C(F)(F)F)n2)CC1 | -33.9% (inactive) |
| O=C1CC(c2ccco2)Cc2nc(N3CCN(Cc4ccccc4)CC3)ncc21 (stereo not drawn) | 5.5% [at 5.7 µM] (inactive) |
| FC(F)(F)c1cc(-c2cccs2)nc(N2CCN(Cc3ccccc3)CC2)n1 | 0.4% [at 5.5 µM] (inactive) |
| COc1ccc(-c2cn3cccnc3n2)cc1NC(=O)c1ccc(Br)o1 | 0.9% (inactive) |
| CCCC(=O)Nc1cc(-c2cn3cccnc3n2)ccc1OC | 0.5% [at 7.2 µM] (inactive) |
| COc1ccc(-c2cn3cccnc3n2)cc1NC(=O)c1ccccc1 | -4.9% [at 6.5 µM] (inactive) |
| COc1ccc(-c2cn3cccnc3n2)cc1NC(=O)c1ccc(Cl)cc1 | -0.5% [at 5.9 µM] (inactive) |
| O=C(O)C1CC=CCC1C(=O)N1CCN(c2nc(-c3ccccc3Cl)c3cc(Br)ccc3n2)CC1 (stereo not drawn) | 5.3% [at 4 µM] (inactive) |
